Test results: PubChem BioAssay (EPA / NIEHS)
A structure can be active in one record and inactive in another. The source made the active and inactive calls. How the source made its calls: active means hit-call score of the fitted dose curve at least 0.9, where 1 is the maximum; inactive means score below 0.9.

Key:
[1] = read-out: Collagen IV, COL4A1 (gene 1282); experiment: BSK_MyoF_CollagenIV: BioMAP Diversity Plus: MyoF Assay for Collagen IV Biomarker Activity (AID 2284247); conditions: primary human lung fibroblasts
In short: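 Collagen IV quantified by ELISA in human lung fibroblast cultures 24 h after chemical treatment, with DMSO as baseline. Parallel SRB staining (0.1% SRB after TCA fixation, 560 nm) flags overt cytotoxicity.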

[2] = read-out: Plasminogen activator inhibitor-1 (PAI1), SERPINE1 (gene 5054); experiment: BSK_MyoF_PAI1: BioMAP Diversity Plus: MyoF Assay for Plasminogen activator inhibitor-1 (PAI1) Biomarker Activity (AID 2284256); conditions: primary human lung fibroblasts;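 on outcome: PAI-1 protein level measured by ELISA in fibroblast cultures; PAI-1 read 24 h after compound addition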
In short: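 MyoF lung fibroblasts, human primary; compound 24 h; PAI-1 ELISA; positive-direction fit vs DMSO baseline; parallel SRB total-protein staining for cytotoxicity.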

[3] = read-out: Monokine induced gamma interferon (MIG), CXCL9 (gene 4283); experiment: BSK_KF3CT_MIG: BioMAP Diversity Plus: KF3CT Assay for Monokine induced gamma interferon (MIG) Biomarker Activity (AID 2284248); conditions: primary human keratinocytes with fibroblasts
In short: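 ELISA read-out of MIG after 24 h chemical exposure of human skin primary co-culture (keratinocytes, foreskin fibroblasts). Gain of signal relative to DMSO negative control was analysed.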

[4] = read-out: Vascular cell adhesion molecule 1 (VCAM1), VCAM1 (gene 7412); experiment: BSK_BF4T_VCAM1: BioMAP Diversity Plus: BF4T Assay for Vascular cell adhesion molecule 1 (VCAM1) Biomarker Activity (AID 2284249); conditions: primary human bronchial epithelial cells with fibroblasts
In short: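 Cell-surface VCAM-1 quantified by ELISA after 24 h chemical exposure of human bronchial epithelial/dermal fibroblast co-cultures, with SRB staining in parallel wells for cytotoxicity; DMSO baseline, positive-direction fitting.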

[5] = read-out: Collagen I, COL1A1 (gene 1277); experiment: BSK_hDFCGF_CollagenI: BioMAP Diversity Plus: hDFCGF Assay for Collagen I Biomarker Activity (AID 2284250); conditions: primary human foreskin fibroblasts
In short: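 Collagen I quantified by ELISA 24 h after chemical dosing of human dermal fibroblast primary cells, with parallel SRB staining (0.1%, TCA-fixed, 560 nm) for overt cytotoxicity.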

[6] = read-out: Interferon-inducible T-cell alpha chemoattractant (ITAC), CXCL11 (gene 6373); experiment: BSK_hDFCGF_ITAC: BioMAP Diversity Plus: hDFCGF Assay for Interferon-inducible T-cell alpha chemoattractant (ITAC) Biomarker Activity (AID 2284251); conditions: primary human foreskin fibroblasts
In short: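 I-TAC levels were read by ELISA on human dermal foreskin fibroblast primary cultures 24 h after dosing, analysed against DMSO in the positive direction. Cytotoxicity was assessed alongside by sulforhodamine B total-protein staining.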

[7] = read-out: Plasminogen activator inhibitor-1 (PAI1), SERPINE1 (gene 5054); experiment: BSK_KF3CT_PAI1: BioMAP Diversity Plus: KF3CT Assay for Plasminogen activator inhibitor-1 (PAI1) Biomarker Activity (AID 2284252); conditions: primary human keratinocytes with fibroblasts
In short: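 PAI-1 levels quantified by ELISA after 24 h compound exposure of primary human skin keratinocytes co-cultured with fibroblasts. Activity is the gain relative to DMSO; cytotoxicity tracked in parallel cultures via SRB staining.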

[8] = read-out: Monocyte Chemoattractant Protein-1 (MCP1), CCL2 (gene 6347); experiment: BSK_IMphg_MCP1: BioMAP Diversity Plus: IMphg Assay for Monocyte Chemoattractant Protein-1 (MCP1) Biomarker Activity (AID 2284253); conditions: primary human endothelial cells with macrophages
In short: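 ELISA readout of MCP-1 at 24 hours in IMphg co-cultures of venular endothelial cells and macrophages, normalised to DMSO; parallel cultures stained with sulforhodamine B for overt cytotoxicity.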

[9] = read-out: Interleukin-8 (IL8), CXCL8 (gene 3576); experiment: BSK_KF3CT_IL8: BioMAP Diversity Plus: KF3CT Assay for Interleukin-8 (IL8) Biomarker Activity (AID 2284254); conditions: primary human keratinocytes with fibroblasts
In short: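 IL-8 read-out: ELISA, 24 h post-dose, human skin primary co-culture (keratinocytes + foreskin fibroblasts). DMSO = baseline; positive-direction fit.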

[10] = read-out: Macrophage Inflammatory Protein-1 Alpha (MIP1a), CCL3 (gene 6348); experiment: BSK_IMphg_MIP1a: BioMAP Diversity Plus: IMphg Assay for Macrophage Inflammatory Protein-1 Alpha (MIP1a) Biomarker Activity (AID 2284255); conditions: primary human endothelial cells with macrophages
In short: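 MIP-1a protein levels were quantified by ELISA after 24 h treatment of human endothelial cell–macrophage co-cultures, compared with DMSO. Parallel cultures were fixed with TCA and stained with 0.1% SRB to gauge overt cytotoxicity.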

**Q.** Which results are given for `C(=NC1CCCCC1)=NC1CCCCC1`?
**A.** AC50 [1]: 12.4 µM (active); AC50 [2]: 7.53 µM (active)

**Q.** What does the source list for `COP(=S)(OC)Oc1ccc(Sc2ccc(OP(=S)(OC)OC)cc2)cc1`?
**A.** outcome [1]: inactive; outcome [2]: inactive

**Q.** For `CCCCC(CC)CO[N+](=O)[O-]` (stereo not drawn), which outcome [1] is on record?
**A.** The outcome was “inactive”.

**Q.** And the outcome [2]?
**A.** Its outcome is “inactive”.

**Q.** Which results are given for `O=S(=O)(c1ccc(Cl)cc1)c1ccc(Cl)cc1`?
**A.** outcome [1]: inactive; outcome [2]: inactive

**Q.** With `COP(=S)(OC)Oc1ccc(S(=O)(=O)N(C)C)cc1` as the compound, how does the outcome [1] read?
**A.** Its outcome is “inactive”.

**Q.** What about the outcome [2] of the same compound?
**A.** Its outcome is “inactive”.

**Q.** `COP(=S)(OC)Oc1cc(Cl)c(Cl)cc1Cl` was tested. Which outcome [1] did it give?
**A.** Its outcome is “inactive”.

**Q.** What about the outcome [2] of the same compound?
**A.** The outcome was “inactive”.

**Q.** For `Nc1ncc([N+](=O)[O-])s1`, which outcome [1] is on record?
**A.** The outcome was “inactive”.

**Q.** What about the outcome [2] of the same compound?
**A.** Its outcome is “inactive”.

**Q.** With `O=[N+]([O-])c1ccc2c3c(cccc13)CC2` as the compound, how does the outcome [1] read?
**A.** The outcome was “inactive”.

**Q.** What about the outcome [2] of the same compound?
**A.** Its outcome is “inactive”.

**Q.** Which outcome [1] does the source give for `CC(C)c1ccc(CO)cc1` here?
**A.** Its outcome is “inactive”.

**Q.** What about the outcome [2] of the same compound?
**A.** The outcome was “inactive”.

**Q.** What does the source list for `CCCCCCCCC(=O)NCc1ccc(O)c(OC)c1`?
**A.** outcome [1]: inactive; outcome [2]: inactive

**Q.** `O=C(OC1CCCCC1)c1ccccc1C(=O)OC1CCCCC1` was tested. Which outcome [1] did it give?
**A.** The outcome was “inactive”.

**Q.** What about the AC50 [2] of the same compound?
**A.** The AC50 was 20.9 µM (active).

**Q.** What does the source list for `NC(=S)Nc1ccccc1`?
**A.** outcome [1]: inactive; outcome [2]: inactive

**Q.** Which outcome [1] does the source give for `CCSC(C)CC1CC(=O)C(C(CC)=NOC/C=C/Cl)=C(O)C1` (stereo not drawn) here?
**A.** Its outcome is “inactive”.

**Q.** What about the outcome [2] of the same compound?
**A.** The outcome was “inactive”.

**Q.** What does the source list for `O=C(O)C(F)(F)C(F)(F)C(F)(F)C(F)(F)C(F)(F)C(F)(F)F`?
**A.** outcome [1]: inactive; outcome [3]: inactive; outcome [4]: inactive; outcome [5]: inactive; outcome [6]: inactive; outcome [7]: inactive; outcome [8]: inactive; outcome [9]: inactive; outcome [10]: inactive; outcome [2]: inactive

**Q.** With `COC[C@H](C)N(C(=O)CCl)c1c(C)csc1C` as the compound, how does the outcome [1] read?
**A.** The outcome was “inactive”.

**Q.** What about the outcome [2] of the same compound?
**A.** The outcome was “inactive”.

**Q.** What does the source list for `Nc1ccc(-c2ccc(N)c(Cl)c2)cc1Cl`?
**A.** outcome [1]: inactive; outcome [2]: inactive

**Q.** How did the outcome [1] turn out when `O=C(O)CCC(F)(C(F)(F)F)C(F)(F)F` was run?
**A.** The outcome was “inactive”.

**Q.** What about the outcome [3] of the same compound?
**A.** Its outcome is “inactive”.

**Q.** What about the outcome [4] of the same compound?
**A.** Its outcome is “inactive”.

**Q.** What about the outcome [5] of the same compound?
**A.** Its outcome is “inactive”.

**Q.** What about the AC50 [6] of the same compound?
**A.** The AC50 was 5.95 µM (active).

**Q.** And the outcome [6]?
**A.** The outcome was “inactive”.

**Q.** What about the outcome [7] of the same compound?
**A.** Its outcome is “inactive”.

**Q.** And the outcome [8]?
**A.** Its outcome is “inactive”.

**Q.** What about the outcome [9] of the same compound?
**A.** The outcome was “inactive”.

**Q.** And the outcome [10]?
**A.** Its outcome is “inactive”.

**Q.** And the outcome [2]?
**A.** Its outcome is “inactive”.

**Q.** For `CCNc1nc(NC(C)(C)C)nc(SC)n1`, which outcome [1] is on record?
**A.** Its outcome is “inactive”.

**Q.** And the outcome [2]?
**A.** The outcome was “inactive”.
